Assay [1] can be described thus: NCI Yeast Anticancer Drug Screen. Data for the rad50 strain (AID 155).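 Note: 0% = growth of vehicle-only cultures of the same strain.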 To be noted: S. cerevisiae rad50 strain growth inhibition, stronger effect = higher value. In short, it runs like this: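 Readout: growth inhibition relative to vehicle-treated cultures. Compound exposure was carried out in a genetically defined yeast strain deficient in DNA damage repair.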
The nature of assay [2]: NCI Yeast Anticancer Drug Screen. Data for the mec2-1 strain (AID 157). To be noted: S. cerevisiae mec2-1 strain, stronger effect = higher value. In short, it runs like this:
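Vehicle-treated cultures served as reference for growth inhibition of compound-exposed mec2-1 yeast.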

The nature of assay [3]: NCI Yeast Anticancer Drug Screen. Data for the sgs1 mgt1 strain (AID 161).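 Note: 0% = growth of cultures given vehicle only.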 Conditions: S. cerevisiae sgs1 mgt1 strain, stronger effect = higher value. In short, it runs like this:
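Test agents were incubated with a DNA-repair-mutant yeast strain. Growth was then read and compared against vehicle-treated controls.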

The nature of assay [4]: NCI Yeast Anticancer Drug Screen. Data for the cln2 rad14 strain (AID 165).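 Note: 0% = growth equal to vehicle treated cultures.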 Conditions: S. cerevisiae cln2 rad14 strain, stronger effect = higher value. In short, it runs like this: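 Each compound was tested on cln2 rad14 yeast. Inhibition of growth was calculated against vehicle-exposed controls.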
A short description of assay [5]: NCI Yeast Anticancer Drug Screen. Data for the bub3 strain (AID 167). To be noted: S. cerevisiae bub3 mutant strain, stronger effect = higher value. In short, it runs like this:
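Readout: yeast growth inhibition, expressed relative to vehicle-only wells. The test organism is a mutant strain from a panel with lesions in DNA repair or checkpoint genes.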

Assay [6] is described as follows: NCI Yeast Anticancer Drug Screen. Data for the mlh1 rad18 strain (AID 175). Conditions: S. cerevisiae mlh1 rad18 strain growth inhibition, stronger effect = higher value. In short, it runs like this:
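Vehicle-treated cultures served as the reference for growth inhibition in a yeast strain carrying DNA damage repair alterations exposed to each compound.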

Where [7] appears, read: at 5.0 µM (retest, dose inferred, filed as 0.5).
Where [8] appears, read: at 50.0 µM (retest, dose inferred, filed as 5.0).

About 79,000 compounds went through this panel and 15% of them were active in at least one assay; those are over-represented in the sample as a whole. A number with no mark means an inactive call. Calls of active or inactive are those of the source. Cut-off read from the data, not from the text of the source: active = growth inhibition above about 70%; inactive = the rest.

For `Oc1ccc2ccccc2c1I`, the growth inhibition is 41% in assay [1] (setting [7]); 75% (active) in assay [1] (setting [8]); 91.2% (active) in assay [1] (at 50.0 µM); 42% in assay [2] (setting [7]); 75% (active) in assay [2] (setting [8]); 92.7% (active) in assay [2] (at 50.0 µM). Further, the growth inhibition in assay [3] (setting [7]) is 97% (active); in assay [3] (setting [8]), 99% (active); in assay [3] (at 50.0 µM), 93% (active); in assay [4] (setting [7]) it was 79% (active); in assay [4] (setting [8]), 99% (active); in assay [4] (at 50.0 µM) it was 92.6% (active). The growth inhibition in assay [5] (setting [7]) was 96% (active); in assay [5] (setting [8]) it was 98% (active); in assay [5] (at 50.0 µM), 91.7% (active); in assay [6] (setting [7]), 32%; in assay [6] (setting [8]), 55%; in assay [6] (at 50.0 µM), 90.8% (active).

As for `CN(C)/N=C1\CC(c2ccccc2)C(C#N)(C#N)C1(C#N)C#N` (configuration not stated), the growth inhibition in assay [1] (setting [7]) was 41%; in assay [1] (setting [8]), 99% (active); in assay [1] (at 50.0 µM) it was 89.3% (active); in assay [2] (setting [7]), 51%; in assay [2] (setting [8]), 100% (active); in assay [2] (at 50.0 µM), 89% (active). The growth inhibition is 42% in assay [3] (setting [7]); 100% (active) in assay [3] (setting [8]); 88.5% (active) in assay [3] (at 50.0 µM); 39% in assay [4] (setting [7]); 99% (active) in assay [4] (setting [8]); 88.5% (active) in assay [4] (at 50.0 µM). For the same compound, the growth inhibition in assay [5] (setting [7]) is 56%; in assay [5] (setting [8]) it was 100% (active); in assay [5] (at 50.0 µM), 89.6% (active); in assay [6] (setting [7]), 51%; in assay [6] (setting [8]), 99% (active); in assay [6] (at 50.0 µM), 91.5% (active).

As to `CC(=O)NCC1OC2COC(c3ccccc3)OC2C(NC(=O)c2ccccc2)C1OC(=O)c1ccccc1` (configuration not stated), the growth inhibition was 15% in assay [1] (setting [7]); 10% in assay [1] (setting [8]); 22.4% in assay [1] (at 50.0 µM); 15% in assay [2] (setting [7]); 10% in assay [2] (setting [8]); 11.8% in assay [2] (at 50.0 µM). The growth inhibition in assay [3] (setting [7]) was -11%; in assay [3] (setting [8]) it was -13%; in assay [3] (at 50.0 µM), 2.3%; in assay [4] (setting [7]) it was 6%; in assay [4] (setting [8]), -15%; in assay [4] (at 50.0 µM), 6.7%. Besides, the growth inhibition in assay [5] (setting [7]) is 8%; in assay [5] (setting [8]), 5%; in assay [5] (at 50.0 µM), 7.55%; in assay [6] (setting [7]) it was 15%; in assay [6] (setting [8]) it was 9%; in assay [6] (at 50.0 µM) it was 91.3% (active).

Take `CCC(=C(c1ccc(OCCN(C)C)cc1)c1cccc(O)c1)c1ccccc1` (mixture of isomers): the growth inhibition in assay [1] (setting [7]) was 34%; in assay [1] (setting [8]), 97% (active); in assay [1] (at 50.0 µM) it was 86% (active); in assay [2] (setting [7]), 10%; in assay [2] (setting [8]) it was 99% (active); in assay [2] (at 50.0 µM), 62%. The growth inhibition was 44% in assay [3] (setting [7]); 98% (active) in assay [3] (setting [8]); 96.5% (active) in assay [3] (at 50.0 µM); 34% in assay [4] (setting [7]); 97% (active) in assay [4] (setting [8]); 76.9% (active) in assay [4] (at 50.0 µM). Besides, the growth inhibition in assay [5] (setting [7]) is 23%; in assay [5] (setting [8]), 99% (active); in assay [5] (at 50.0 µM) it was 76.5% (active); in assay [6] (setting [7]), 64%; in assay [6] (setting [8]), 98% (active); in assay [6] (at 50.0 µM), 94% (active).

Regarding `CCCCCCCn1ccnc1NCCCCCCCCCCNc1nccn1CCCCCCC`, the growth inhibition in assay [1] (setting [7]) was -3%; in assay [1] (setting [8]) it was 98% (active); in assay [1] (at 50.0 µM), 99.3% (active); in assay [2] (setting [7]), -5%; in assay [2] (setting [8]), 98% (active); in assay [2] (at 50.0 µM), 99.6% (active). For the same compound, the growth inhibition in assay [3] (setting [7]) was -6%; in assay [3] (setting [8]) it was 99% (active); in assay [3] (at 50.0 µM) it was 47.4%; in assay [4] (setting [7]), -4%; in assay [4] (setting [8]), 98% (active); in assay [4] (at 50.0 µM), 93.9% (active). Also, the growth inhibition in assay [5] (setting [7]) is 1%; in assay [5] (setting [8]), 98% (active); in assay [5] (at 50.0 µM), 94.5% (active); in assay [6] (setting [7]), -1%; in assay [6] (setting [8]), 98% (active); in assay [6] (at 50.0 µM) it was 98.9% (active).

Regarding `COC(=O)c1c(C)cccc1C1CN=NC12Cc1ccccc1C2=O` (configuration not stated), the growth inhibition was 24% in assay [1] (setting [7]); 32% in assay [1] (setting [8]); 3.9% in assay [1] (at 50.0 µM); 16% in assay [2] (setting [7]); 12% in assay [2] (setting [8]); 6.25% in assay [2] (at 50.0 µM). The growth inhibition in assay [3] (setting [7]) was 23%; in assay [3] (setting [8]), 38%; in assay [3] (at 50.0 µM), 32.9%; in assay [4] (setting [7]) it was 24%; in assay [4] (setting [8]), 16%; in assay [4] (at 50.0 µM) it was 30.8%. The growth inhibition in assay [5] (setting [7]) is 25%; in assay [5] (setting [8]) it was 30%; in assay [5] (at 50.0 µM) it was 19.6%; in assay [6] (setting [7]) it was 23%; in assay [6] (setting [8]), 29%; in assay [6] (at 50.0 µM), -32.9%.

For `CCCCCCCCCCCC[n+]1ccc(C)cc1`, the growth inhibition in assay [1] (setting [7]) was 33%; in assay [1] (setting [8]), 99% (active); in assay [1] (at 50.0 µM) it was 98.2% (active); in assay [2] (setting [7]), 76% (active); in assay [2] (setting [8]), 100% (active); in assay [2] (at 50.0 µM), 99.2% (active). Moreover, the growth inhibition in assay [3] (setting [7]) is 33%; in assay [3] (setting [8]), 99% (active); in assay [3] (at 50.0 µM), 99% (active); in assay [4] (setting [7]), 20%; in assay [4] (setting [8]), 99% (active); in assay [4] (at 50.0 µM) it was 96.8% (active). The growth inhibition in assay [5] (setting [7]) is 80% (active); in assay [5] (setting [8]), 99% (active); in assay [5] (at 50.0 µM) it was 98.9% (active); in assay [6] (setting [7]), 18%; in assay [6] (setting [8]) it was 99% (active); in assay [6] (at 50.0 µM), 98.3% (active).

Regarding `CCN(CC)c1ccc2nc3ccc(N(CC)CC)cc3[n+](-c3ccccc3)c2c1`, the growth inhibition is 97% (active) in assay [1] (setting [7]); 98% (active) in assay [1] (setting [8]); 92.1% (active) in assay [1] (at 50.0 µM); 100% (active) in assay [2] (setting [7]); 99% (active) in assay [2] (setting [8]); 93.7% (active) in assay [2] (at 50.0 µM). For the same compound, the growth inhibition in assay [3] (setting [7]) was 92% (active); in assay [3] (setting [8]), 99% (active); in assay [3] (at 50.0 µM) it was 98.7% (active); in assay [4] (setting [7]), 79% (active); in assay [4] (setting [8]) it was 98% (active); in assay [4] (at 50.0 µM) it was 97.5% (active). Also, the growth inhibition in assay [5] (setting [7]) is 98% (active); in assay [5] (setting [8]), 98% (active); in assay [5] (at 50.0 µM), 98.7% (active); in assay [6] (setting [7]), 99% (active); in assay [6] (setting [8]), 99% (active); in assay [6] (at 50.0 µM) it was 98.7% (active).

For the compound `CC(=O)OCc1cc(=O)n(C)c2c3c4c(cc12)c(C)cc(=O)n4CO3`, the growth inhibition is 87% (active) in assay [1] (setting [7]); 99% (active) in assay [1] (setting [8]); 85.6% (active) in assay [1] (at 50.0 µM); 69% in assay [2] (setting [7]); 99% (active) in assay [2] (setting [8]); 88.5% (active) in assay [2] (at 50.0 µM). Besides, the growth inhibition in assay [3] (setting [7]) was 83% (active); in assay [3] (setting [8]), 99% (active); in assay [3] (at 50.0 µM), 91.2% (active); in assay [4] (setting [7]), 79% (active); in assay [4] (setting [8]), 97% (active); in assay [4] (at 50.0 µM), 87.4% (active). Also, the growth inhibition is 86% (active) in assay [5] (setting [7]); 97% (active) in assay [5] (setting [8]); 83.8% (active) in assay [5] (at 50.0 µM); 91% (active) in assay [6] (setting [7]); 99% (active) in assay [6] (setting [8]); 89.9% (active) in assay [6] (at 50.0 µM).

Source of the values: PubChem BioAssay (NCI).
